# Measured values taken from PubChem BioAssay (NCATS).
# Values joined by “and” are separate entries in the source; they are usually repeats but may differ in a detail not shown here. Equal entries are not always repeated. Inconclusive results are not listed. Where a call stands in place of a potency, no number is given. Active and inactive are the calls of the source. Unless noted, the call rests on the fitted dose curve.
# Experiments:
# [1] = biological target: Glucocorticoid receptor (Homo sapiens) (UniProt P04150); assay: qHTS assay for small molecule antagonists of glucocorticoid receptor signaling (AID 588533; active means well fitted inhibition curve with a large enough effect in the signal ratio, with a control signal flat, not every such curve was filed as active; the % refers to the signal ratio;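 further: cells stimulated with 2 nM dexamethasone as agonist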)
# Summary of the method: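 Antagonist-mode qHTS: compound titrations added to GRE-bla HeLa cells, then dexamethasone 2 nM final; 18 h, 37 C. CCF4 FRET fluorescence normalized to dexamethasone and DMSO; IC50 from Hill fit.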
# [2] = biological target: Peroxisome proliferator-activated receptor delta (Homo sapiens) (UniProt Q03181); assay: qHTS assay for small molecule antagonists of peroxisome proliferator-activated receptor delta signaling (AID 588535; active means well fitted inhibition curve with a large enough effect in the signal ratio, with a control signal flat, not every such curve was filed as active; the % refers to the signal ratio; further: potency means the concentration at half of the fitted maximal effect)
# Summary of the method: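 Antagonist-mode qHTS using GeneBLAzer PPAR-delta-UAS-bla HEK293T cells; compound exposure 18 hrs at 37 C over a titration. Ratiometric CCF4 fluorescence at 460/530 nm; concentration-response points fitted to the Hill equation.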
# [3] = biological target: Vitamin D3 receptor (Homo sapiens) (UniProt P11473); assay: qHTS assay for small molecule agonists of vitamin D receptor signaling (AID 588543)
# Summary of the method: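 Agonist-mode beta-lactamase reporter: HEK293T VDR-UAS-bla cells in charcoal-stripped 2% FBS, compound series 16 h 37 C, CCF4 2 h RT. EC50 from Hill fit, scaled against DMSO and 50 nM calcitriol control.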
# [4] = qHTS assay for small molecule agonists of retinoid X receptor alpha signaling (AID 588544); details: HEK293T RXRa-UAS-bla, beta-lactamase reporter, 18 h; 530 nm emission
# [5] = qHTS assay for small molecule agonists of the antioxidant response element (ARE) signaling pathway (AID 651741; active means well fitted activation curve with a large enough effect in the signal ratio; the % refers to the signal ratio; further: potency means the concentration at half of the fitted maximal effect)
# Summary of the method: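 Agonist activity is measured as ARE-driven beta-lactamase expression in a stable HepG2 reporter line, using 16 h compound treatment at 37 C and a FRET substrate fluorescence readout after 2 h.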
# [6] = qHTS assay for small molecule activators of the human pregnane X receptor (PXR) signaling pathway (AID 720659; call rule not given here)
# [7] = biological target: Androgen receptor (Homo sapiens) (UniProt P10275); assay: qHTS assay for small molecule agonists of androgen receptor signaling (AID 588515; active means well fitted curve in the direction sought with a large enough effect in the signal ratio, with a control signal flat; the % refers to the signal ratio); details: AR-UAS-bla HEK293, beta-lactamase ratio, agonist 16 h; stronger effect = higher value
# Summary of the method: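 Stimulation of an AR-responsive β-lactamase reporter in GripTite HEK293 cells was measured after 16 h compound exposure at 37 °C, via CCF4 fluorescence after 2 h RT. EC50 from Hill fits, normalized to R1881 at 30 nM.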
# [8] = biological target: Bile acid receptor (Homo sapiens) (UniProt Q96RI1); assay: qHTS assay for small molecule antagonists of farnesoid X receptor signaling (AID 588526); further: potency means the concentration at half of the fitted maximal effect
# Summary of the method: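 Beta-lactamase reporter antagonist mode: HEK293T FXR-UAS-bla cells, titrated compound, CDCA stimulation, 16 h 37 C, CCF4 dye 2 h RT. Data normalized to CDCA 50 uM and DMSO; Hill-fit IC50.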
# [9] = biological target: Bile acid receptor (Homo sapiens) (UniProt Q96RI1); assay: qHTS assay for small molecule agonists of farnesoid X receptor signaling (AID 588527); details: HEK293T FXR-UAS-bla, beta-lactamase ratio, 16 h; activation: stronger effect = higher value; further: series mostly up to about 77 µM
# Summary of the method: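 Agonist-mode beta-lactamase reporter in GeneBLAzer FXR-UAS-bla HEK293T cells, titration up to 92 uM, 16 h exposure at 37 C, CCF4 fluorescence. Response scaled to DMSO (0%) and 100 uM chenodeoxycholic acid (100%), then Hill-fitted for EC50 and efficacy.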
# [10] = qHTS assay for small molecule activators of the nuclear factor-kappa B (NF-kB) signaling pathway (AID 651749; active means well fitted activation curve with a large enough effect in the signal ratio; the % refers to the signal ratio; further: series mostly up to about 77 µM); details: NF-kB-bla ME-180 cells, beta-lactamase FRET ratio, 16 h; activation: stronger effect = higher value
# Summary of the method: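 FRET-based beta-lactamase detection in ME-180 cells reports NF-kB response-element-driven transcription following overnight (16 hr) compound treatment.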
# [11] = biological target: Glucocorticoid receptor (Homo sapiens) (UniProt P04150); assay: qHTS assay for small molecule agonists of glucocorticoid receptor signaling (AID 588532; active means well fitted curve in the direction sought with a large enough effect in the signal ratio, with a control signal flat; the % refers to the signal ratio); details: HeLa MMTV-bla, beta-lactamase ratio, agonist, 18 h; activation: stronger effect = higher value, percent of dexamethasone control, DMSO zero
# Summary of the method: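 Quantitative HTS using CellSensor MMTV-bla HeLa cells in charcoal/dextran-treated serum; compounds tested up to 92 uM. After 18 h at 37 C, CCF4 dye reported reporter induction.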
# [12] = biological target: Androgen receptor (Homo sapiens) (UniProt P10275); assay: qHTS assay for small molecule antagonists of androgen receptor signaling (AID 588516; active means well fitted curve in the direction sought with a large enough effect in the signal ratio, with a control signal flat, not every such curve was filed as active; the % refers to the signal ratio; further: potency means the concentration at half of the fitted maximal effect)
# Summary of the method: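 Antagonist mode: inhibition of R1881-stimulated (10 nM final) bla reporter in GeneBLAzer AR HEK 293 cells, 16 h at 37C, compounds titrated. IC50 and efficacy from Hill-equation fits of 405/460–530 nm FRET ratios.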
# Vitamin D3 receptor (Homo sapiens), sequence (P11473 whole entry, looked up): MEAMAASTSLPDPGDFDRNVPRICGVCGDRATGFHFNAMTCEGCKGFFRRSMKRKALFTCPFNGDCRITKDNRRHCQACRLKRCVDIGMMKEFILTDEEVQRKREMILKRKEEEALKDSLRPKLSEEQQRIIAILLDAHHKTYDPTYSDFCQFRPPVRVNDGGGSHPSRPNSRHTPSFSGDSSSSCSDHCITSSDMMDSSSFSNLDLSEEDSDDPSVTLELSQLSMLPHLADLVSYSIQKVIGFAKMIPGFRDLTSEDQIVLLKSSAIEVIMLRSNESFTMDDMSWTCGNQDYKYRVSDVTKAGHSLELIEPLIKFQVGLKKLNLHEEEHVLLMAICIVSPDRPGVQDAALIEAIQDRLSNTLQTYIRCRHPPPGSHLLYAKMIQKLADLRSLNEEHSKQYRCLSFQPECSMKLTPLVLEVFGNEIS
# Bile acid receptor (Homo sapiens), sequence (Q96RI1 whole entry, looked up): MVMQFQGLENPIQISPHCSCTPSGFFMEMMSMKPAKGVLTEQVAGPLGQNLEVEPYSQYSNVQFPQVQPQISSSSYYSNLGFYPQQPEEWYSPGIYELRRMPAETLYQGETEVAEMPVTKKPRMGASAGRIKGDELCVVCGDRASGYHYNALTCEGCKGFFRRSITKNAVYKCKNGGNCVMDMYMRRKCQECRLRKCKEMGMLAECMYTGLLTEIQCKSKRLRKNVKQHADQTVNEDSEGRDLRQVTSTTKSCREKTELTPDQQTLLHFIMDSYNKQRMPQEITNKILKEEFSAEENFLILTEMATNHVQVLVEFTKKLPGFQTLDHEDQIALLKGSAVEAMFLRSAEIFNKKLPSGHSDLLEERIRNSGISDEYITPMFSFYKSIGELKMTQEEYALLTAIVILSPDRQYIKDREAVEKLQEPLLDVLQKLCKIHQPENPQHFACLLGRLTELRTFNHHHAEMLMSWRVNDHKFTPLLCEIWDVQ
# Glucocorticoid receptor (Homo sapiens), sequence (P04150 whole entry, looked up): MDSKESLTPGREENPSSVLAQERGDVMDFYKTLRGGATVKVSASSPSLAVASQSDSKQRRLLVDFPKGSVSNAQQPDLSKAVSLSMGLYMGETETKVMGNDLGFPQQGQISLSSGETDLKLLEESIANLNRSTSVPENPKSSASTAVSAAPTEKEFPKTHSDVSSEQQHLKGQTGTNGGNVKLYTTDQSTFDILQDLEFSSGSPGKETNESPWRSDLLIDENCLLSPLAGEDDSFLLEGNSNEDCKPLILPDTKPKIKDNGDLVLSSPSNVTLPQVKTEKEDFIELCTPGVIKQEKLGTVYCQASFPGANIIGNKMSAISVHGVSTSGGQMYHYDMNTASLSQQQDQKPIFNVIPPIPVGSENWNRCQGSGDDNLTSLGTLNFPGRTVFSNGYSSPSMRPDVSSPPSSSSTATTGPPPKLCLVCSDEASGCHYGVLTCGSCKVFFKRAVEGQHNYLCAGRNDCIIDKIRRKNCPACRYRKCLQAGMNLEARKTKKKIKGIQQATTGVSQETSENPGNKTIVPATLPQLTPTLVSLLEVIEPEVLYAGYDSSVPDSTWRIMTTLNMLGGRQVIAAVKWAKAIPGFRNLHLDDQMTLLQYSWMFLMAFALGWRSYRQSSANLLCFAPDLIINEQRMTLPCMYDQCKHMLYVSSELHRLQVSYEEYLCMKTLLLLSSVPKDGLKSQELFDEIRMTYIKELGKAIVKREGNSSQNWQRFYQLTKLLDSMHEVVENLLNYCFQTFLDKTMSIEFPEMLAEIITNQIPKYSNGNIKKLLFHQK
# Peroxisome proliferator-activated receptor delta (Homo sapiens), sequence (Q03181 whole entry, looked up): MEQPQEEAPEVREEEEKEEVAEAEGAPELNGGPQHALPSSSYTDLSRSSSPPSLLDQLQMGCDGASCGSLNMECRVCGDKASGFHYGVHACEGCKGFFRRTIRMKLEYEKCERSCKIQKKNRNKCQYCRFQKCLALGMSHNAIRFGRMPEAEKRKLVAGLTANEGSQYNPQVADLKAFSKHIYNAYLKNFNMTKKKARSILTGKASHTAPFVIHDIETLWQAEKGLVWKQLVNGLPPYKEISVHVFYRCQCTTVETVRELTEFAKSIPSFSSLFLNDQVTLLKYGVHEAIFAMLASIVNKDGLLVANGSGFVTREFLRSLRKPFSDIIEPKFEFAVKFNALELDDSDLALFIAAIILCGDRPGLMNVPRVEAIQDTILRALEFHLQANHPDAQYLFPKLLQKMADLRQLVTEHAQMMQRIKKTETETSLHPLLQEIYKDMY
# Androgen receptor (Homo sapiens), sequence (P10275 whole entry, looked up): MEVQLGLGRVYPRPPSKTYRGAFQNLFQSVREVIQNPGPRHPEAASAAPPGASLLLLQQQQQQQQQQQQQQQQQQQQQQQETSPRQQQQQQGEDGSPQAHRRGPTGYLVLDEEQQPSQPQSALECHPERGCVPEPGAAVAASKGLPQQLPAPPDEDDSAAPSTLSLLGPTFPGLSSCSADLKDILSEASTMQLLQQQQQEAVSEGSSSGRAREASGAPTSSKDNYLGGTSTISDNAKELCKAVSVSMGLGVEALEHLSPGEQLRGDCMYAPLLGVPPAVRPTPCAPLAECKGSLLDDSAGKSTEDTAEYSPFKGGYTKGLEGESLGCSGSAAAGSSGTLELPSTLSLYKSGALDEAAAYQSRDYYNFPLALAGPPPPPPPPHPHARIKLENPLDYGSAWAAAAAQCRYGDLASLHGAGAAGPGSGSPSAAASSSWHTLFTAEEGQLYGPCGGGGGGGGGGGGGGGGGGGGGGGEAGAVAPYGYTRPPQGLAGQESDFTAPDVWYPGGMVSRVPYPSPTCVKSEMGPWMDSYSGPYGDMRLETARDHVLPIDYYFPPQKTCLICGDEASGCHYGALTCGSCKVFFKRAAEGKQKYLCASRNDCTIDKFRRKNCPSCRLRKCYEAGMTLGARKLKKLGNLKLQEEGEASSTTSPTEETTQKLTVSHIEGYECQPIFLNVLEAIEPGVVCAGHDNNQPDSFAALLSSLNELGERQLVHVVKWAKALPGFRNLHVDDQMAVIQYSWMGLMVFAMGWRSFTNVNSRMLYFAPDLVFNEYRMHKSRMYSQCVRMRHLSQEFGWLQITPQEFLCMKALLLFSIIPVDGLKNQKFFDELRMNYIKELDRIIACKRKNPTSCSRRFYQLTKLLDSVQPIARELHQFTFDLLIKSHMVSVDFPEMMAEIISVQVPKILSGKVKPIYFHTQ
compound,measurement,setting,value
CCOS(=O)(=O)OCC,Potency,[1],inactive
same,Potency,[2],inactive
same,outcome,[3],inactive
same,max response,[4],-16.7%
same,Potency,[5],inactive
same,outcome,[6],inactive
C=CC(=O)OCCCCCC(C)C,activation,[7],3.1% (inactive)
same,Potency,[8],inactive
same,activation,[9],1.09% (inactive)
same,Potency,[2],inactive
same,outcome,[3],inactive
same,max response,[4],-13.5%
same,Potency,[5],inactive
same,activation,[10],1.07% (inactive)
CSC(=O)c1c(C(F)F)nc(C(F)(F)F)c(C(=O)SC)c1CC(C)C,activation,[11],-2.18% (inactive)
same,Potency,[2],inactive
same,outcome,[3],inactive
COc1cnc(OC)n2nc(NS(=O)(=O)c3c(OCC(F)F)cccc3C(F)(F)F)nc12,outcome,[6],inactive
CC(C)(C)N(NC(=O)c1ccc(Cl)cc1)C(=O)c1ccccc1,activation,[7],4.02% (inactive)
same,Potency,[12],inactive
same,Potency,[8],inactive
same,activation,[9],5.56% (inactive)
same,activation,[11],-0.985% (inactive)
same,Potency,[1],inactive
same,Potency,[2],inactive
same,max response,[4],-8.46%
same,Potency,[5],inactive
CCOP(=O)(OCC)SCCSCC,activation,[10],0.345% (inactive)
same,outcome,[6],inactive
OC(Cn1cncn1)(c1ccc(F)cc1)c1ccccc1F (stereo unspecified),outcome,[3],inactive
same,max response,[4],-7.56%
same,Potency,[5],inactive
same,outcome,[6],inactive
CC1(C)Cc2cccc(O)c2O1,outcome,[3],inactive
same,max response,[4],-1.21%
same,Potency,[5],inactive
same,outcome,[6],inactive
O=C(O)c1nc(Cl)ccc1Cl,activation,[11],-4.22% (inactive) and 6.64% (inactive)
same,Potency,[1],inactive
same,max response,[4],15.6% and -18.9%
same,outcome,[6],inactive
CC1(C)CN=C(NN=C(/C=C/c2ccc(C(F)(F)F)cc2)/C=C/c2ccc(C(F)(F)F)cc2)NC1,Potency,[12],35.5 µM (active)
same,Potency,[8],31.6 µM (active)
same,Potency,[2],39.8 µM (active)
same,outcome,[6],inactive
CCOc1ccc(C(C)(C)COCc2cccc(Oc3ccccc3)c2)cc1,Potency,[8],inactive
same,activation,[9],4.53% (inactive)
same,activation,[11],-0.996% (inactive)
same,Potency,[1],inactive
same,outcome,[3],inactive
same,Potency,[5],inactive
same,activation,[10],2.46% (inactive)
CC(C)(C)C(=O)[C@H](Oc1ccc(Cl)cc1)n1cncn1,Potency,[1],inactive
same,outcome,[3],inactive
same,activation,[10],-5.68% (inactive)
CCOP(=S)(S)OCC,activation,[7],24.9% (inactive)
same,Potency,[12],inactive
same,Potency,[8],inactive
same,activation,[9],1.65% (inactive)
same,Potency,[1],inactive
same,outcome,[3],inactive
same,max response,[4],-7.79%
same,Potency,[5],inactive
same,outcome,[6],inactive
Cc1cc(Cl)ccc1OC(C)C(=O)O (stereo unspecified),Potency,[2],inactive
same,max response,[4],-5.5%
same,Potency,[5],inactive
same,activation,[10],-2.72% (inactive)
same,outcome,[6],inactive
CCOC(=O)Nc1cccc(OC(=O)Nc2ccccc2)c1,activation,[11],-3.53% (inactive)
same,Potency,[1],inactive
same,Potency,[2],inactive
same,outcome,[3],inactive
same,Potency,[5],24.3 µM (active)
same,activation,[10],0.127% (inactive)
O=S(=O)(O)C(F)(F)C(F)(F)C(F)(F)C(F)(F)C(F)(F)C(F)(F)F,Potency,[8],inactive
same,activation,[9],-1.09% (inactive) and 0.298% (inactive)
same,activation,[11],2.96% (inactive) and -3.35% (inactive)
same,Potency,[1],inactive
same,Potency,[2],inactive
same,outcome,[3],inactive
same,activation,[10],0.018% (inactive) and -0.659% (inactive)
same,outcome,[6],inactive
CCOP(=O)(NC(C)C)Oc1ccc(S(C)=O)c(C)c1 (stereo unspecified),Potency,[12],inactive
same,Potency,[8],inactive
same,activation,[9],-0.691% (inactive)
same,activation,[11],-7.67% (inactive)
same,Potency,[1],inactive
same,Potency,[2],inactive
same,outcome,[3],inactive
same,max response,[4],0.27%
same,Potency,[5],inactive
same,activation,[10],0.567% (inactive)
same,outcome,[6],inactive
O=C=Nc1ccc(Cl)cc1,Potency,[2],inactive
same,outcome,[3],inactive
same,activation,[10],-0.765% (inactive)
same,outcome,[6],inactive
COP(=O)(OC)O/C(C)=C/C(=O)N(C)C,Potency,[2],inactive
same,activation,[10],-1.74% (inactive)
same,outcome,[6],inactive
Cc1cc(C)nc(NC(=O)NS(=O)(=O)c2ccccc2C(=O)OC2COC2)n1,activation,[7],-3.69% (inactive)
same,Potency,[12],inactive
same,Potency,[8],inactive
same,activation,[9],1.23% (inactive)
same,activation,[11],10.1% (inactive)
same,Potency,[2],inactive
same,outcome,[3],inactive
same,max response,[4],-3.21%
same,activation,[10],1.32% (inactive)
same,outcome,[6],inactive
